From PubChem BioAssay (NCATS)
Inconclusive results are not listed. The source made the active and inactive calls. Calls follow the shape of the dose curve; as a rule, active = well fitted inhibition curve with a large enough effect; inconclusive = small, poorly fitted or top-dose-only effect; inactive = flat fitted curve, though single readings scatter.

Assays:
Assay in all cases: qHTS profiling for inhibitors of Plasmodium falciparum proliferation (AID 504749); also: nearly all actives have a fitted effect of over 60% in size
Conditions in all cases: P. falciparum in erythrocytes, SYBR Green DNA, 72 h; series mostly up to 28.7 µM
[1] = system: CP211
In short: (§1)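 Fluorescence of SYBR Green-bound parasite DNA, read at 485/535 nm, served as the growth measure. Infected erythrocytes were cultured with compound 72 h; artemisinin (0.29 uM) and DMSO wells defined the normalization range.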

[2] = system: CP215
In short: as §1

[3] = system: CP217
In short: as §1

[4] = system: CP237
In short: as §1

[5] = system: CP238
In short: as §1

[6] = system: CP247
In short: as §1

[7] = system: CP250
In short: as §1

[8] = system: CP252
In short: as §1

[9] = system: CP256
In short: as §1

[10] = system: CP260
In short: as §1

[11] = system: CP262
In short: as §1

[12] = system: CP265
In short: as §1

[13] = system: CP266
In short: as §1

[14] = system: CP268
In short: as §1

[15] = system: CP269
In short: as §1

[16] = system: CP286
In short: as §1

[17] = system: CP291
In short: as §1

[18] = system: CP297
In short: as §1

[19] = system: CP305
In short: as §1

[20] = system: CP315
In short: as §1

Measured: Potency

O=c1[nH]cnc2nc[nH]c12
inactive: all assays above

COC(=O)c1cccnc1
inactive: all assays above

Cc1c(I)c(=O)n(-c2ccccc2)n1C
inactive: all assays above

c1ccc2[nH]ccc2c1
inactive: all assays above

Cc1cc(C)nc(NS(=O)(=O)c2ccc(N)cc2)n1
inactive: all assays above

O=C(O)c1ccccc1OP(=O)(O)O
inactive: all assays above

O=C(O)Cc1ccc(CCNS(=O)(=O)c2ccc(Cl)cc2)cc1
inactive: all assays above

Cc1ccc(S(=O)(=O)NC(=O)NC2CCCCCCC2)cc1
inactive: all assays above

O=C(O)c1cc(=O)c2ccccc2o1
inactive: all assays above

CCc1cccc(CC)c1NC(=O)CN(CC(=O)O)CC(=O)O
inactive: all assays above

OCc1ccc(Cl)cc1Cl
inactive: all assays above

CCN(CC)S(=O)(=O)c1ccc(C(=O)O)cc1
inactive: all assays above

FC(F)(F)C(Cl)Br (stereo not given)
inactive: all assays above

C[N+](C)(C)CC[N+]1(C)Cc2c(Cl)c(Cl)c(Cl)c(Cl)c2C1
inactive: all assays above

O=C(Cn1ccnc1[N+](=O)[O-])NCc1ccccc1
inactive: all assays above

CC(CSC(=O)c1ccccc1)C(=O)N1C[C@@H](Sc2ccccc2)C[C@H]1C(=O)O (stereo not given in full)
inactive: all assays above

CN1C(C)(C)CCCC1(C)C
inactive: all assays above

CN(C(=O)c1c(O)c2ccccc2n(C)c1=O)c1ccccc1
inactive: all assays above

CCCCCCCC(=O)OCC(O)CO (stereo not given)
inactive: all assays above

CNCc1ccccc1
inactive: all assays above

Nc1ncnc2c1ncn2[C@@H]1O[C@H](COP(=O)(O)O)[C@@H](O)[C@H]1O
inactive: all assays above

Cn1c(=O)c2c(ncn2CCO)n(C)c1=O
inactive: all assays above

CC(C)CCCC(C)CCCC(C)CCCCC(C)CCCC(C)CCCC(C)C (stereo not given)
inactive: all assays above

Cc1ccccc1N=Nc1ccc(N=Nc2c(O)ccc3ccccc23)c(C)c1
inactive: all assays above

CC(=O)SC[C@@H](Cc1ccccc1)C(=O)NCC(=O)OCc1ccccc1
inactive: all assays above

CCCC(O)C(CC)CO (stereo not given)
inactive: all assays above

CCCCCC(N)=O
inactive: all assays above

CCCCC1(COC(=O)CCC(=O)O)C(=O)N(c2ccccc2)N(c2ccccc2)C1=O
inactive: all assays above

CCN(CC)CCOC(=O)C(c1ccccc1)c1ccccc1
inactive: all assays above
